From PubChem BioAssay (Tox21)
Inconclusive results are not listed. The source made the active and inactive calls. Calls follow the shape of the dose curve; as a rule, active = well fitted activation curve with a large enough effect in the signal ratio in the repeat runs (not every such curve was filed as active); inconclusive = weak or mixed curves, or effect the other way; inactive = no such curve, though single readings can be large or run the other way; the % refers to the signal ratio.

target: Peroxisome proliferator-activated receptor gamma (Homo sapiens) (UniProt P37231); test: qHTS assay to identify small molecule agonists of the peroxisome proliferator-activated receptor gamma (PPARg) signaling pathway (AID 743094); details: HEK293H PPARg-UAS-bla, beta-lactamase FRET ratio, 17 h; series mostly up to 57 µM; activation: at the top concentration
Sequence (P37231 whole entry, looked up): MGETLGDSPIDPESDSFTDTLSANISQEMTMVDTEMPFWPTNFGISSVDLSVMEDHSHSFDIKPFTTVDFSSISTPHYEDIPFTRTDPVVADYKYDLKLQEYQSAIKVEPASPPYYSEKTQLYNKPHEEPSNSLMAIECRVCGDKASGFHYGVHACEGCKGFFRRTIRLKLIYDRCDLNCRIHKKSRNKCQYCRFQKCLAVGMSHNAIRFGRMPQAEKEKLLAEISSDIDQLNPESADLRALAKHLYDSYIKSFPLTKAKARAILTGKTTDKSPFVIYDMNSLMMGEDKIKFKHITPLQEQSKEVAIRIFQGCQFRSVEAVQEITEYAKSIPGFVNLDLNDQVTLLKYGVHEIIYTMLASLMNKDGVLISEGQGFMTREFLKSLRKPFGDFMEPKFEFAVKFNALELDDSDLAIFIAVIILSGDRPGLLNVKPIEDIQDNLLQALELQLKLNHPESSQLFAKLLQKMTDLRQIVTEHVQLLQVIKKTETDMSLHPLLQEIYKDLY
Source text: U.S. Tox21 Program National Center for Advancing Translational Sciences [NCATS] NIH Chemical Genomics Center [NCGC] U.S. Environmental Protection Agency [EPA] National Institutes of Environmental Health Sciences [NIEHS] National Toxicology Program [NTP] U.S. Food and Drug Administration [FDA] Tox21 Assay Overview: The peroxisome proliferator-activated receptors (PPARs) are lipid-activated transcription factors of the nuclear receptor superfamily with three distinct subtypes namely PPAR alpha, PPAR delta (also called PPAR beta) and PPAR gamma (PPARg). All these subtypes heterodimerize with Retinoid X receptor (RXR) and these heterodimers regulate transcription of various genes. PPAR-gamma receptor (glitazone receptor) is involved in the regulation of glucose and lipid metabolism. To identify the compounds that activate PPAR-gamma signaling, GeneBLAzer PPAR gamma UAS-bla HEK293H cell line (Invitrogen, Carlsbad, CA, USA) containing a beta-lactamase reporter gene under control of the control of an upstream activator sequence (UAS) stably integrated into HEK293H cells was used to screen Tox21 compound library.
Tox21 Assay Protocol Summary: PPARg-bla cells were dispensed at 3000 cells/6uL/well in 1536-well black wall/clear bottom plates using a Multidrop Combi (Thermo Fisher Scientific, Waltham, MA) dispenser. After the assay plates were incubated at 37C and 5% CO2 for 5 h, 23 nL of compounds dissolved in DMSO, positive controls or DMSO only was transferred to the assay plate by a Pintool station (Kalypsys, San Diego, CA). The assay plates were incubated at 37C for 17 h. After 1 uL of LiveBLAzerTM B/G FRET substrate was added using a Bioraptr Flying Reagent Dispenser (FRD) workstation (Beckman Coulter, Indianapolis, IN, USA), the plates were incubated at room temperature for 1 h, and fluorescence intensity was measured by an Envision plate reader (PerkinElmer, Shelton, CT).
% is scaled to controls: 0 for no effect and ±100 for the full control effect.

| Compound | activation |
| --- | --- |
| O=C(CBr)c1ccccc1 | -6.8% [at 78.9 µM] (inactive) |
| CN(C)c1ccc(N(C)C)cc1 | 8.45% (inactive) |
| C/C=C/C=O | -0.179% (inactive) |
| NCC(CC(=O)O)c1ccc(Cl)cc1 (stereo not given) | -0.886% (inactive) |
| CS/C(C)=N/OC(=O)N(C)SN(C)C(=O)O/N=C(\C)SC | -0.783% (inactive) |
| CC(Cl)C(C)Cl (stereo not given) | -0.387% (inactive) |
| CC(=O)CCC(C)=O | 3.08% [at 78.9 µM] (inactive) |
| Cc1ccccc1CCl | 1.35% (inactive) |
| C=CC(=O)OC(C)(C)C | 4.5% (inactive) |
| COc1c(C(C)(C)C)cc([N+](=O)[O-])c(C)c1[N+](=O)[O-] | 4.02% (inactive) |
| Clc1cc(Cl)c(Cl)c(Cl)c1 | -0.57% (inactive) |
| C[C@H]1CNCCc2ccc(Cl)cc21 | -4.44% (inactive) |
| CC(C)(OO)c1ccccc1 | -5.64% (inactive) |
| O=C1C(=O)c2cccc3cccc1c23 | -7.28% (inactive) |
| N#C/C(N)=C(/N)C#N | -7.65% (inactive) |
| Cc1ccccc1C(=O)Nc1cccc(OC(C)C)c1 | -2.23% (inactive) |
| O=C1C(Cl)C(CCl)CN1c1cccc(C(F)(F)F)c1 (stereo not given) | -2.07% (inactive) |
| c1ccoc1 | -0.542% (inactive) |
| COC(=O)c1cncn1C(C)c1ccccc1 (stereo not given) | -0.223% (inactive) |
| CCC(Br)(CC)C(=O)NC(N)=O | -6.89% (inactive) |

| Compound | activation |
| --- | --- |
| NC(=O)C(Cl)(Cl)Cl | -2.75% [at 78.9 µM] (inactive) |
| O=Cc1ccc(Cl)cc1Cl | 1.72% [at 78.9 µM] (inactive) |
| CCCN(CC1CC1)c1c([N+](=O)[O-])cc(C(F)(F)F)cc1[N+](=O)[O-] | -8.69% (inactive) |
| O=NN1CCCCCC1 | 5.95% (inactive) |
| CCCN(CCCl)c1c([N+](=O)[O-])cc(C(F)(F)F)cc1[N+](=O)[O-] | 1.12% (inactive) |
| O=C1NCN(c2ccccc2)C12CCN(CCCOc1ccc(F)cc1)CC2 | -13.5% (inactive) |
| Cc1ccc(-c2c(Cl)nc(C#N)n2S(=O)(=O)N(C)C)cc1 | -2.31% (inactive) |
| O=C(Nc1ccccc1)Nc1cnns1 | -7.66% (inactive) |
| CCCCNP(N)(N)=S | 3.5% (inactive) |
| [O-][Cl+]O | 3.14% (inactive) |
| Brc1ccccc1 | 0.838% (inactive) |
| C=COC(C)=O | 0.971% [at 78.9 µM] (inactive) |
| CCOP(=S)(OCC)SCSCC | 1.34% (inactive) |
| O=C(NC(=O)c1c(F)cccc1F)Nc1ccc(OC(F)(F)C(F)OC(F)(F)F)c(Cl)c1 (stereo not given) | 8.25% (inactive) |
| CCOC(=O)COc1cc(-c2nn(C)c(OC(F)F)c2Cl)c(F)cc1Cl | 0.706% (inactive) |
| C=CCOC(C)=O | 2.85% (inactive) |
| C=CCC1([C@H](C)CCC)C(=O)NC(=O)NC1=O | -0.865% (inactive) |
| Cc1c(F)c(F)c(COC(=O)C2C(/C=C(\Cl)C(F)(F)F)C2(C)C)c(F)c1F (stereo not given) | 3.73% (inactive) |
| Oc1ccc(Cl)c(Cl)c1Cl | -8.36% [at 78.9 µM] (inactive) |
| CCC(Cl)CCl (stereo not given) | 2.11% [at 78.9 µM] (inactive) |
